Results from PubChem BioAssay AID1159580 (chemical genetic matrix, 2015).
Screen size: about 5,500 compounds; about 2,000 (36%) were called active. Another 18% or so got no clear call; they are omitted. Cut-off read from the data, not from the text of the source: active = normalized growth mostly below about 0.91 (no sharp cut-off); inconclusive = no clear call, values can overlap the other calls; inactive = mostly above about 0.92. The list shows a part of the results.

Assay: chemical genetic growth profiling, strain panel (AID 1159580);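 note: tested at 20 µM; growth read once vehicle control cultures reached saturation at 30 °C; 1 = growth at the plate median or of vehicle wells; lower values mean less growth of the strain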
Conditions: growth OD

Measured: normalized growth

Oc1cc(O)c2c(c1)O[C@H](c1ccc(O)c(O)c1)[C@@H](O)C2
inactive: S. cerevisiae deletion strains, locus YJR066W, strain TOR1, active compounds read low 0.927 | S. cerevisiae deletion strains, locus YJR075W, strain HOC1, active compounds read low 1 | S. cerevisiae deletion strains, locus YKL009W, strain mrt4, active compounds read low 0.991 | S. cerevisiae deletion strains, locus YKL068W, active compounds read low 0.977 | S. cerevisiae deletion strains, locus YKL085W, strain MDH1 (second series), active compounds read low 0.981 | S. cerevisiae deletion strains, locus YKL085W, strain MDH1, active compounds read low 0.981 | S. cerevisiae deletion strains, locus YKL160W, strain elf1, active compounds read low 1.02 | S. cerevisiae deletion strains, locus YKR001C, strain vps1, active compounds read low 1.03 | S. cerevisiae deletion strains, locus YKR026C, strain gcn3, active compounds read low 0.973 | S. cerevisiae deletion strains, locus YKR091W, strain srl3, active compounds read low 1.01 | S. cerevisiae deletion strains, locus YLL001W, strain dnm1, active compounds read low 1.01 | S. cerevisiae deletion strains, locus YLL026W, active compounds read low 1 | S. cerevisiae deletion strains, locus YLL041C, strain sdh2, active compounds read low 1.01 | S. cerevisiae deletion strains, locus YLR027C, strain aat2, active compounds read low 1.02 | S. cerevisiae deletion strains, locus YLR039C, strain RIC1, active compounds read low 0.919 | S. cerevisiae deletion strains, locus YLR058C, strain SHM2, active compounds read low 0.973 | S. cerevisiae deletion strains, locus YLR102C, strain apc9, active compounds read low 0.985 | S. cerevisiae deletion strains, locus YLR113W, strain HOG1, active compounds read low 0.987 | S. cerevisiae deletion strains, locus YLR221C, strain rsa3, active compounds read low 1.02 | S. cerevisiae deletion strains, locus YLR258W, strain gsy2, active compounds read low 1 | S. cerevisiae deletion strains, locus YLR262C, strain YPT6 (second series), active compounds read low 1.02 | S. cerevisiae deletion strains, locus YLR262C, strain YPT6, active compounds read low 0.945 | S. cerevisiae deletion strains, locus YLR268W, strain sec22, active compounds read low 1.02 | S. cerevisiae deletion strains, locus YLR320W, strain mms22, active compounds read low 1.01 | S. cerevisiae deletion strains, locus YLR330W, strain CHS5, active compounds read low 1 | S. cerevisiae deletion strains, locus YLR342W, strain FKS1 (second series), active compounds read low 1.02 | S. cerevisiae deletion strains, locus YLR342W, strain FKS1, active compounds read low 1.01 | S. cerevisiae deletion strains, locus YLR357W, strain rsc2, active compounds read low 0.987 | S. cerevisiae deletion strains, locus YLR370C, strain arc18, active compounds read low 1.01 | S. cerevisiae deletion strains, locus YLR371W, strain rom2, active compounds read low 1.01 | S. cerevisiae deletion strains, locus YLR384C, strain iki3, active compounds read low 0.997 | S. cerevisiae deletion strains, locus YLR418C, strain cdc73, active compounds read low 0.965 | S. cerevisiae deletion strains, locus YML016C, strain PPZ1, active compounds read low 0.999 | S. cerevisiae deletion strains, locus YML032C, strain rad52, active compounds read low 0.947 | S. cerevisiae deletion strains, locus YML120C, strain ndi1, active compounds read low 1.01 | S. cerevisiae deletion strains, locus YML124C, strain tub3, active compounds read low 0.985 | S. cerevisiae deletion strains, locus YMR058W, strain fet3, active compounds read low 1.02 | S. cerevisiae deletion strains, locus YMR078C, strain ctf18, active compounds read low 0.984 | S. cerevisiae deletion strains, locus YMR125W, strain sto1, active compounds read low 1.01 | S. cerevisiae deletion strains, locus YMR129W, active compounds read low 1.02 | S. cerevisiae deletion strains, locus YMR205C, strain PFK2, active compounds read low 1 | S. cerevisiae deletion strains, locus YMR223W, strain ubp8, active compounds read low 0.972 | S. cerevisiae deletion strains, locus YMR231W, strain pep5, active compounds read low 1 | S. cerevisiae deletion strains, locus YMR263W, strain SAP30, active compounds read low 0.993 | S. cerevisiae deletion strains, locus YMR307W, strain GAS1, active compounds read low 1.01 | S. cerevisiae deletion strains, locus YNL067W, strain RPL9B, active compounds read low 0.983 | S. cerevisiae deletion strains, locus YNL071W, strain lat1, active compounds read low 1.02 | S. cerevisiae deletion strains, locus YNL128W, strain TEP1, active compounds read low 0.97 | S. cerevisiae deletion strains, locus YNL183C, strain NPR1, active compounds read low 0.95 | S. cerevisiae deletion strains, locus YNL209W, strain ssb2, active compounds read low 1.01 | S. cerevisiae deletion strains, locus YNL233W, strain BNI4, active compounds read low 0.993 | S. cerevisiae deletion strains, locus YNL248C, strain rpa49, active compounds read low 1.03 | S. cerevisiae deletion strains, locus YNL250W, strain rad50, active compounds read low 0.981 | S. cerevisiae deletion strains, locus YNL271C, strain bni1, active compounds read low 0.988 | S. cerevisiae deletion strains, locus YNL298W, strain CLA4, active compounds read low 0.969 | S. cerevisiae deletion strains, locus YNL307C, strain MCK1, active compounds read low 0.989 | S. cerevisiae deletion strains, locus YNL322C, strain KRE1 (second series), active compounds read low 1.01 | S. cerevisiae deletion strains, locus YNL322C, strain KRE1, active compounds read low 0.99 | S. cerevisiae deletion strains, locus YNR049C, strain mso1, active compounds read low 1 | S. cerevisiae deletion strains, locus YNR052C, strain pop2, active compounds read low 0.995 | S. cerevisiae deletion strains, locus YOL012C, strain htz1 1.07 | S. cerevisiae deletion strains, locus YOL147C, strain pex11, active compounds read low 0.979 | S. cerevisiae deletion strains, locus YOR001W, strain rrp6, active compounds read low 1.02 | S. cerevisiae deletion strains, locus YOR061W, strain CKA2, active compounds read low 0.97 | S. cerevisiae deletion strains, locus YOR069W, strain VPS5, active compounds read low 0.994 | S. cerevisiae deletion strains, locus YOR070C, strain gyp1, active compounds read low 0.996 | S. cerevisiae deletion strains, locus YOR080W, strain dia2, active compounds read low 1 | S. cerevisiae deletion strains, locus YOR083W, strain WHI5, active compounds read low 1.02 | S. cerevisiae deletion strains, locus YOR106W, strain vam3, active compounds read low 1.03 | S. cerevisiae deletion strains, locus YOR136W, strain idh2, active compounds read low 1 | S. cerevisiae deletion strains, locus YOR144C, strain elg1, active compounds read low 0.983 | S. cerevisiae deletion strains, locus YOR184W, strain ser1, active compounds read low 0.995 | S. cerevisiae deletion strains, locus YOR231W, strain MKK1, active compounds read low 0.987 | S. cerevisiae deletion strains, locus YOR265W, strain rbl2, active compounds read low 1 | S. cerevisiae deletion strains, locus YOR270C, strain vph1, active compounds read low 1.07 | S. cerevisiae deletion strains, locus YOR290C, strain snf2, active compounds read low 0.971 | S. cerevisiae deletion strains, locus YOR316C, strain cot1, active compounds read low 0.979 | S. cerevisiae deletion strains, locus YPL051W, strain arl3, active compounds read low 1.02 | S. cerevisiae deletion strains, locus YPL078C, strain atp4, active compounds read low 1.01 | S. cerevisiae deletion strains, locus YPL106C, strain sse1, active compounds read low 1 | S. cerevisiae deletion strains, locus YPL240C, strain hsp82, active compounds read low 1 | S. cerevisiae deletion strains, locus YPL256C, strain CLN2, active compounds read low 0.984 | S. cerevisiae deletion strains, locus YPR119W, strain clb2, active compounds read low 0.983 | S. cerevisiae deletion strains, locus YPR141C, strain kar3, active compounds read low 0.972 | S. cerevisiae deletion strains, locus YPR163C, strain tif3, active compounds read low 0.992 | S. cerevisiae deletion strains, locus YPR167C, strain met16, active compounds read low 0.975 | S. cerevisiae deletion strains, strain wtn01, active compounds read low 1.05 | S. cerevisiae strains, strain wild type, active compounds read low 0.985
